Inhibition data for one molecule are collected here from PubChem BioAssay AID504381 (The Scripps Research Institute Molecular Screening Center, 2011).

Values without a mark were called inactive. How the calls were made is not given here.

This test relates to BZP Rat Brain Site. Kind of test: radioligand displacement at receptors and transporters – biochemical, PDSP panel, Set 2, late-stage follow-up (AID 504381). The following applies: PDSP radioligand binding panel, at 10 µM, active compounds read high. (In general: In a radioligand displacement assay an active substance lowers the binding of a labelled ligand.)

The inhibition is the change of the read-out against control, counted positive when it falls. In the case of `CC(=O)c1ccc2c(c1)Nc1ccccc1S2`, the inhibition was 11.4%.
